Results as given in PubChem BioAssay AID1159580 (chemical genetic matrix, 2015).
Several values for one entry are separate records, joined by “and”; a condition that tells them apart may be missing. Equal values may be shown once. Out of some 5,500 compounds screened, about 2,000 (36%) were called active. Another 18% or so got no clear call; they are omitted. Rule as the data show it: active = normalized growth mostly below about 0.91 (no sharp cut-off); inconclusive = no clear call, values can overlap the other calls; inactive = mostly above about 0.92. The list shows a part of the results.

Assay: chemical genetic growth profiling, strain panel (AID 1159580);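 also: tested at 20 µM; growth read once vehicle control cultures reached saturation at 30 °C; 1 = growth at the plate median or of vehicle wells; lower values mean less growth of the strain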
Conditions: S. cerevisiae deletion strains, growth OD

Measured: normalized growth

Cc1cc(=O)oc2c(O)c(O)ccc12
inactive: locus YAL021C, strain ccr4, active compounds read low 0.981 | locus YAL026C, strain drs2, active compounds read low 0.967 | locus YAL030W, strain snc1, active compounds read low 0.964 | locus YBL061C, strain skt5, active compounds read low 0.966 | locus YBR009C, strain hhf1, active compounds read low 0.966 | locus YBR021W, strain FUR4, active compounds read low 0.975 | locus YBR023C, strain chs3, active compounds read low 0.975 | locus YBR171W, strain sec66, active compounds read low 0.975 | locus YBR229C, strain ROT2, active compounds read low 1 | locus YBR231C, strain swc5, active compounds read low 0.978 | locus YBR279W, strain paf1, active compounds read low 0.973 | locus YCL011C, strain gbp2, active compounds read low 0.958 | locus YCL016C, strain dcc1, active compounds read low 0.972 | locus YCL029C, strain bik1, active compounds read low 0.999 | locus YCL061C, strain MRC1, active compounds read low 0.992 | locus YCL069W, strain vba3, active compounds read low 0.976 | locus YCR088W, strain abp1, active compounds read low 0.965 | locus YDL005C, strain med2, active compounds read low 0.958 | locus YDL035C, strain GPR1, active compounds read low 1.01 | locus YDL040C, strain nat1, active compounds read low 0.98 | locus YDL074C, strain BRE1, active compounds read low 0.993 | locus YDL101C, strain DUN1, active compounds read low 1.01 | locus YDL134C, strain PPH21, active compounds read low 1.02 | locus YDL185W, strain tfp1, active compounds read low 1 | locus YDL192W, strain arf1, active compounds read low 1 | locus YDR001C, strain nth1, active compounds read low 0.968 | locus YDR069C, strain doa4, active compounds read low 0.963 | locus YDR101C, strain arx1, active compounds read low 1.02 | locus YDR137W, strain rgp1, active compounds read low 0.94 | locus YDR150W, strain NUM1, active compounds read low 1.01 | locus YDR159W, strain sac3, active compounds read low 0.967 | locus YDR162C, strain NBP2, active compounds read low 1.02 | locus YDR195W, strain ref2 0.913 | locus YDR297W, strain sur2, active compounds read low 0.979 | locus YDR318W, strain mcm21, active compounds read low 0.993 | locus YDR334W, strain swr1, active compounds read low 0.968 | locus YDR335W, strain msn5, active compounds read low 0.981 | locus YDR388W, active compounds read low 0.994 | locus YDR392W, strain spt3, active compounds read low 0.973 | locus YDR502C, strain sam2, active compounds read low 1 | locus YEL003W, strain gim4, active compounds read low 0.976 | locus YEL037C, strain rad23, active compounds read low 0.934 | locus YEL061C, strain CIN8 (second series), active compounds read low 0.952 | locus YEL061C, strain CIN8, active compounds read low 1 | locus YER015W, strain faa2, active compounds read low 1 | locus YER016W, strain bim1, active compounds read low 0.986 | locus YER110C, active compounds read low 0.993 | locus YER111C, strain swi4, active compounds read low 0.957 | locus YER155C, strain BEM2 (second series), active compounds read low 0.987 | locus YER155C, strain BEM2, active compounds read low 1.01 | locus YER167W, strain BCK2, active compounds read low 1.01 | locus YFR010W, strain ubp6, active compounds read low 0.947 | locus YGL078C, strain dbp3, active compounds read low 1 | locus YGL086W, strain mad1, active compounds read low 0.991 | locus YGL167C, strain pmr1, active compounds read low 0.943 | locus YGL173C, strain kem1, active compounds read low 0.987 | locus YGL227W, strain vid30, active compounds read low 0.962 | locus YGL240W, strain doc1, active compounds read low 0.979 | locus YGL248W, strain PDE1, active compounds read low 1.01 | locus YGL253W, strain hxk2, active compounds read low 0.974 | locus YGR135W, strain pre9, active compounds read low 0.988 | locus YGR229C, strain SMI1, active compounds read low 1 | locus YGR252W, strain gcn5, active compounds read low 0.977 | locus YHR013C, strain ard1, active compounds read low 0.942 | locus YHR027C, strain rpn1, active compounds read low 0.973 | locus YHR030C, strain SLT2, active compounds read low 1 and 0.999 | locus YHR079C, strain IRE1 (second series), active compounds read low 1 | locus YHR079C, strain IRE1, active compounds read low 0.983 | locus YHR094C, strain hxt1, active compounds read low 1.02 | locus YHR129C, strain ARP1, active compounds read low 1 | locus YHR142W, strain chs7, active compounds read low 0.973 | locus YHR200W, strain rpn10, active compounds read low 1.02 | locus YIL066C, strain RNR3, active compounds read low 1.02 | locus YIL073C, strain SPO22, active compounds read low 1.03 | locus YIL125W, strain kgd1, active compounds read low 0.975 | locus YIR030C, strain dcg1, active compounds read low 1 | locus YJL092W, strain hpr5, active compounds read low 0.978 | locus YJL095W, strain BCK1 (second series), active compounds read low 0.988 | locus YJL095W, strain BCK1, active compounds read low 0.98 and 0.997 | locus YJL115W, strain asf1, active compounds read low 0.975 | locus YJL129C, strain trk1, active compounds read low 0.972 | locus YJL134W, strain LCB3, active compounds read low 1.01 | locus YJL154C, strain vps35, active compounds read low 0.976 | locus YJL164C, strain tpk1, active compounds read low 0.985 | locus YJL166W, strain qcr8, active compounds read low 1 | locus YJL168C, strain set2, active compounds read low 0.993 | locus YJL187C, strain SWE1 (second series), active compounds read low 1 | locus YJL187C, strain SWE1, active compounds read low 0.976
